Compound activity from PubChem BioAssay.
Shown are actives, neighbours in structure and some others; about 2.8% of the full set was active somewhere.
bovine MsrA act: activates bovine MsrA enzyme; AID 602163; purified bovine MsrA, absorbance read-out; activation, % at 10.6 µM; 0.3% of 360,000 active; in the data active = activation above about 7.5%;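 note: 0% = vehicle and 100% = reference activator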
MsrA inh: inhibits bovine methionine sulfoxide reductase A; purified bovine MsrA, absorbance read-out; inhibition, % at 15.5 µM; 0.75% of 360,000 active; AID 651718;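 note: 0% = vehicle wells with enzyme and 100% = reference inhibitor wells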
SMARCA2 activ: SMARCA2 function activation, primary screen. MG213 cells, MMTV-luciferase reporter, dexamethasone, overnight. activation, % at 9.1 µM. 1% of 370,000 active. AID 652017; in the data active = activation above about 7.8%;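 note: 0% = vehicle wells and 100% = reference activator wells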
proKLK7 act: activators of human kallikrein-7 zymogen; purified proKLK7, EDANS-DABCYL substrate fluorescence; 100% is mature enzyme control, 0% vehicle; AID 652039; 0.9% of 370,000 active; P49862; activation, % at 7 µM;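 active = activation above the mean of all tested compounds plus 3 SD, computed per campaign excluding outliers beyond control limits, cut at about 13% in these data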
Target sequence (P49862 whole entry, looked up): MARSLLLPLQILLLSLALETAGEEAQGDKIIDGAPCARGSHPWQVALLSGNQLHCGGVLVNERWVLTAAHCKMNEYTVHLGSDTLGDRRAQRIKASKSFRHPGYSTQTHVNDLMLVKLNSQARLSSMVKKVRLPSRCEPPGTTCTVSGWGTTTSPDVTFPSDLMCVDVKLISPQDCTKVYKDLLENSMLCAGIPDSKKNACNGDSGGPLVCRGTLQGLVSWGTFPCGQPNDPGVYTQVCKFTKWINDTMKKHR
MsrA inh confirm: bovine MsrA inhibition, confirmed; 41% of 2,300 active; shares compounds with MsrA inh; AID 651822; purified bovine MsrA, absorbance read-out; inhibition, % at 15.5 µM;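 note: coupled to thioredoxin reductase with NADPH and selenocystamine and DMSO as substrate; 0% = vehicle only and 100% = full effect of reference inhibitor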
Starred values were filed as active, the others as inactive. Cut-off read from the data, not from the text of the source, unless noted: active = inhibition above about 4.5%; inactive = the rest.

For COC(=O)/C=C1/S/C(=N/NC(=O)c2ccccc2C)NC1=O the results were bovine MsrA act -2, MsrA inh 6.7*, SMARCA2 activ -2, proKLK7 act -1 and MsrA inh confirm 3.
For COc1cc(/C=N/NC(=O)c2ccncc2)ccc1OCCN1CCCCC1 the results were bovine MsrA act 3, MsrA inh 5.4*, SMARCA2 activ -1, proKLK7 act 0 and MsrA inh confirm 2.
`CC(=O)c1cccc(Oc2cc(NN3CCCCC3)c([N+](=O)[O-])cc2[N+](=O)[O-])c1` gave bovine MsrA act -4, MsrA inh 18*, SMARCA2 activ -2, proKLK7 act 0 and MsrA inh confirm 12*.
Cc1nc2nc(-c3cccs3)[nH]c2cc1Br was read as bovine MsrA act 1, MsrA inh 7.0*, SMARCA2 activ 7, proKLK7 act 0 and MsrA inh confirm 4.
For COc1ccc(C2(SCC(N)C(=O)O)c3ccccc3-c3ccccc32)cc1 (configuration not stated) the results were bovine MsrA act 0, MsrA inh 0, SMARCA2 activ -2 and proKLK7 act -1.
`CCCc1cc(=O)[nH]c(N/N=C/C=C\c2ccccc2)n1` gave bovine MsrA act -5, MsrA inh 6.7*, SMARCA2 activ -5, proKLK7 act 5 and MsrA inh confirm 5.5*.
For COc1ccc(/C=C2\SC(N)=NC2=O)cc1 the results were bovine MsrA act -4, MsrA inh 4.8*, SMARCA2 activ 0, proKLK7 act 0 and MsrA inh confirm 5.0*.
COc1ccc(Oc2cc(NN3CCCCC3)c([N+](=O)[O-])cc2[N+](=O)[O-])cc1OC was read as bovine MsrA act -2, MsrA inh 4.9*, SMARCA2 activ -1, proKLK7 act 0 and MsrA inh confirm 3.
`CS(=O)(=O)Nc1ccc(C2=NN(C(=O)c3cccc(F)c3)C(c3cccs3)C2)cc1` (configuration not stated) gave bovine MsrA act -4, MsrA inh 3, SMARCA2 activ -5 and proKLK7 act -1.
Screening COc1ccc(/C=C/C(=O)NC(=S)NNC(=O)c2cccnc2)cc1 returned bovine MsrA act -2, MsrA inh 6.0*, SMARCA2 activ -4, proKLK7 act 0 and MsrA inh confirm 5.2*.
CC1COc2c3ccccc3nn21 (configuration not stated) was read as bovine MsrA act -11, MsrA inh 1, SMARCA2 activ -5 and proKLK7 act 0.
Screening COc1ccc(-c2cc(C(F)(F)F)n3nc(C(=O)O)nc3n2)cc1 returned bovine MsrA act -5, MsrA inh 5.1*, SMARCA2 activ 3, proKLK7 act 5 and MsrA inh confirm 4.
For COc1ccc(C2=NS(=O)(=O)N(C)C(C(=O)NC3CCCC3)=C2)cc1 the results were bovine MsrA act -2, MsrA inh 6.1*, SMARCA2 activ -4, proKLK7 act 1 and MsrA inh confirm 2.
`Cc1ccc(-n2c(SCC(=O)Nc3cccc4ccccc34)nnc2-c2ccccc2)cc1` gave SMARCA2 activ -5 and proKLK7 act 0.
Screening C=CCN1N=C(/C=C/c2ccc(OC)cc2)CCC1=O returned bovine MsrA act -2, MsrA inh 7.8*, SMARCA2 activ 2, proKLK7 act 0 and MsrA inh confirm 4.6*.
Clc1ccc(Nc2nc(-c3ccncc3)cs2)cc1 was read as bovine MsrA act -6, MsrA inh 0, SMARCA2 activ 3 and proKLK7 act 0.
`N#Cc1c(SCc2ccccc2)nc(N2CCOCC2)c2c1CCCC2` gave bovine MsrA act -3, MsrA inh 14*, SMARCA2 activ -2, proKLK7 act 0 and MsrA inh confirm 10*.
`CC(=O)Nc1ccc(/C=N/NC(=O)c2cccc(S(=O)(=O)N3CCOCC3)c2)cc1` gave bovine MsrA act -4, MsrA inh 6.2*, SMARCA2 activ -4, proKLK7 act 0 and MsrA inh confirm 3.
Screening Cn1c2c(c(=O)n(C)c1=O)C(C(F)(F)F)(C(F)(F)F)N=C(C1CCCCC1)N2 returned bovine MsrA act 1, MsrA inh 15*, SMARCA2 activ -3, proKLK7 act 0 and MsrA inh confirm 12*.
`Cc1ccc(NC(=O)Cc2cccc(OC(F)(F)F)c2)c(S(=O)(=O)N2CCOCC2)c1` gave SMARCA2 activ -2 and proKLK7 act 0.
`COCCCN1C(=O)C(=O)/C(=C(/O)c2ccc(OC(C)C)cc2)C1c1cccnc1` (configuration not stated) gave bovine MsrA act -4, MsrA inh 2, SMARCA2 activ 1 and proKLK7 act 1.
For CC1(C)CC(N2CCCCC2)=CC(=[N+]2CCCCC2)C1 the results were bovine MsrA act -8, MsrA inh 10*, SMARCA2 activ -7, proKLK7 act 0 and MsrA inh confirm 8.1*.
`O=C(NCc1cccnc1)c1ccc(S(=O)(=O)N2CCOCC2)cc1` gave bovine MsrA act -1, MsrA inh 1, SMARCA2 activ 2 and proKLK7 act 0.
For CN(/N=C/C=C/c1ccccc1)c1cc(=O)n(C)c(=O)[nH]1 the results were bovine MsrA act -11, MsrA inh 12*, SMARCA2 activ -2, proKLK7 act -1 and MsrA inh confirm 9.1*.
CCCC(=O)OC[C@H]1CN(C2CCCC2)S(=O)(=O)c2c(Oc3ccc(C(C)(C)C)cc3)cccc2O1 was read as MsrA inh 0, SMARCA2 activ 1 and proKLK7 act 0.
COc1ccc(/C=C/C(=O)NC(=S)Nc2ccc(S(=O)(=O)Nc3cc(C)on3)cc2)cc1 was read as bovine MsrA act -6, MsrA inh 5.0*, SMARCA2 activ -3, proKLK7 act 1 and MsrA inh confirm 5.7*.
`C=CCN1C(=O)[C@H](CC(=O)NCC23CC4CC(CC(C4)C2)C3)[C@@]2(C(=O)OC)CCCCC=C12` gave SMARCA2 activ -6 and proKLK7 act 0.
`C=CCN(CC=C)C(=S)NC(=O)/C=C/c1ccc(OC)cc1` gave bovine MsrA act -9, MsrA inh 4.8*, SMARCA2 activ -2, proKLK7 act 1 and MsrA inh confirm 2.
COc1ccc2c(c1)c1ncn(CCc3ccccc3)c(=O)c1n2C was read as bovine MsrA act -9, MsrA inh 0, SMARCA2 activ -1 and proKLK7 act -6.
CN(C)/C=C1\N=C(c2cccs2)OC1=O was read as bovine MsrA act -8, MsrA inh 7.7*, SMARCA2 activ 0, proKLK7 act 0 and MsrA inh confirm 5.5*.
`CCCSc1nnc(NC(=O)Nc2ccc(F)cc2)s1` gave bovine MsrA act 1, MsrA inh 0, SMARCA2 activ -1 and proKLK7 act 0.
For O=C(N/N=C/c1ccc(O)cc1)c1[nH]c2ccc(Br)cc2c1-c1ccccc1 the results were bovine MsrA act -10, MsrA inh 2, SMARCA2 activ 0 and proKLK7 act -12.
For CNC(=S)N1N=C(c2ccc(C)cc2)CC1c1ccc(OC)cc1 (configuration not stated) the results were bovine MsrA act -2, MsrA inh 4, SMARCA2 activ -1 and proKLK7 act 0.
Screening Cc1cc(C)c2nc(C(F)(F)F)nc(N3CC(C)OC(C)C3)c2c1 (configuration not stated) returned bovine MsrA act -2, MsrA inh 14*, SMARCA2 activ -4, proKLK7 act -1 and MsrA inh confirm 21*.
